Data from PubChem BioAssay AID1159580 (chemical genetic matrix, 2015).
Values joined by “and” are separate entries in the source; they are usually repeats but may differ in a detail not shown here. Identical values can stand only once. In all, about 5,500 compounds went through this assay and about 2,000 (36%) were called active. About 18% were inconclusive and are not listed. No stated cut-off is given here; in the data, active means normalized growth mostly below about 0.91 (no sharp cut-off); inconclusive means no clear call, values can overlap the other calls; inactive means mostly above about 0.92. Some of the results follow. The source holds several records for some structures; these can differ, active in one and inactive in another.

Assay: chemical genetic growth profiling, strain panel (AID 1159580);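 further: tested at 20 µM; growth read once vehicle control cultures reached saturation at 30 °C; 1 = growth at the plate median or of vehicle wells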
Details: growth OD
[1] = S. cerevisiae deletion strains, locus YAL013W, strain DEP1, stronger effect = lower value
[2] = S. cerevisiae deletion strains, locus YAL040C, strain CLN3, stronger effect = lower value
[3] = S. cerevisiae deletion strains, locus YCL061C, strain MRC1 (second series), stronger effect = lower value
[4] = S. cerevisiae deletion strains, locus YDR150W, strain NUM1, stronger effect = lower value
[5] = S. cerevisiae deletion strains, locus YDR363W, strain ESC2, stronger effect = lower value
[6] = S. cerevisiae deletion strains, locus YER002W, strain NOP16, stronger effect = lower value
[7] = S. cerevisiae deletion strains, locus YJR075W, strain HOC1, stronger effect = lower value
[8] = S. cerevisiae deletion strains, locus YNL175C, strain NOP13, stronger effect = lower value
[9] = S. cerevisiae deletion strains, locus YNL197C, strain WHI3, stronger effect = lower value
[10] = S. cerevisiae deletion strains, locus YNL224C, strain SQS1, stronger effect = lower value
[11] = S. cerevisiae deletion strains, locus YOR083W, strain WHI5 (second series), stronger effect = lower value
[12] = S. cerevisiae deletion strains, locus YPL241C, strain CIN2, stronger effect = lower value
[13] = S. cerevisiae deletion strains, locus YNL153C, strain GIM3, stronger effect = lower value
[14] = S. cerevisiae deletion strains, locus YPL055C, strain LGE1, stronger effect = lower value
[15] = S. cerevisiae deletion strains, locus YDL101C, strain DUN1, stronger effect = lower value
[16] = S. cerevisiae deletion strains, locus YHR030C, strain SLT2, stronger effect = lower value

Measured: normalized growth

CN(C)c1cc2c(Nc3ccc4c(cnn4Cc4ccccc4)c3)ncnc2cn1
inactive: [1] 0.994 | [2] 0.971 | [3] 1.01 | [4] 1.01 | [5] 0.998 | [6] 0.98 | [7] 1.01 | S. cerevisiae deletion strains, locus YNL128W, strain TEP1, stronger effect = lower value 1 | [8] 0.995 | [9] 1 | [10] 1.02 | [11] 0.954 | [12] 1

CC(C)[C@@H](CO)Nc1nc(Nc2cccc(Cl)c2)c2ncn(C(C)C)c2n1
inactive: [1] 1.01 | [2] 1.01 | [3] 1.01 | [5] 1.02 | [6] 1.04 | [7] 1.02 | [13] 0.894 | [8] 0.982 | [9] 0.994 | [10] 0.989 | [11] 0.913 | [14] 1.02

COc1cc2ncnc(Nc3cccc(Cl)c3)c2cc1OC
inactive: [1] 0.962 and 0.936 | [2] 1.03 | S. cerevisiae deletion strains, locus YBR229C, strain ROT2, stronger effect = lower value 0.962 | [3] 0.987 | S. cerevisiae deletion strains, locus YCL061C, strain MRC1, stronger effect = lower value 0.956 | [15] 0.985 | [4] 0.915 and 0.999 | [5] 0.968 | [6] 0.976 | S. cerevisiae deletion strains, locus YGR078C, strain PAC10, stronger effect = lower value 0.968 and 0.958 | S. cerevisiae deletion strains, locus YGR229C, strain SMI1, stronger effect = lower value 0.97 | [16] 0.882 | S. cerevisiae deletion strains, locus YHR087W, strain rtc3, stronger effect = lower value 0.95 | [7] 0.906 | S. cerevisiae deletion strains, locus YLR039C, strain RIC1, stronger effect = lower value 1.03 | S. cerevisiae deletion strains, locus YLR058C, strain SHM2 (second series), stronger effect = lower value 0.981 | S. cerevisiae deletion strains, locus YLR262C, strain YPT6, stronger effect = lower value 1.02 | S. cerevisiae deletion strains, locus YMR219W, strain ESC1, stronger effect = lower value 0.986 | S. cerevisiae deletion strains, locus YMR263W, strain SAP30, stronger effect = lower value 0.91 | [13] 0.974 | [8] 0.954 | [9] 0.982 | [10] 0.965 | S. cerevisiae deletion strains, locus YNL298W, strain CLA4 (second series), stronger effect = lower value 0.883 | S. cerevisiae deletion strains, locus YNL322C, strain KRE1, stronger effect = lower value 0.99 | [11] 0.89 | [14] 0.815 and 0.967 | S. cerevisiae strains, strain wild type, stronger effect = lower value 0.926
active: S. cerevisiae deletion strains, locus YDL134C, strain PPH21, stronger effect = lower value 0.877 | S. cerevisiae deletion strains, locus YEL061C, strain CIN8, stronger effect = lower value 0.834 | S. cerevisiae deletion strains, locus YLR085C, strain ARP6, stronger effect = lower value 0.46 | S. cerevisiae deletion strains, locus YML094W, strain GIM5, stronger effect = lower value 0.828 | S. cerevisiae deletion strains, locus YNR030W, strain Alg12, stronger effect = lower value 0.82 | [12] 0.831 | S. cerevisiae deletion strains, locus YPR135W, strain CTF4, stronger effect = lower value 0.533
0.562 (active) and 0.979 (inactive): S. cerevisiae deletion strains, locus YMR307W, strain GAS1, stronger effect = lower value

COc1cc(C2CC(=S)Nc3ccccc3S2)cc(OC)c1OC (configuration not stated)
inactive: S. cerevisiae deletion strains, locus YAR019C, strain CDC15, stronger effect = lower value 0.99 | S. cerevisiae deletion strains, locus YBL105C, strain PKC1, stronger effect = lower value 0.986 | S. cerevisiae deletion strains, locus YBR135W, strain CKS1, stronger effect = lower value 0.993 | S. cerevisiae deletion strains, locus YBR136W, strain MEC1, stronger effect = lower value 0.992 | S. cerevisiae deletion strains, locus YBR160W, strain CDC28, stronger effect = lower value 1 | S. cerevisiae deletion strains, locus YDL017W, strain CDC7, stronger effect = lower value 0.998 | S. cerevisiae deletion strains, locus YDL028C, strain MPS1, stronger effect = lower value 0.981 | [15] 0.987 | S. cerevisiae deletion strains, locus YDL108W, strain KIN28, stronger effect = lower value 0.978 | S. cerevisiae deletion strains, locus YDL132W, strain cdc53, stronger effect = lower value 0.999 | S. cerevisiae deletion strains, locus YDL214C, strain PRR2, stronger effect = lower value 0.923 | S. cerevisiae deletion strains, locus YDR052C, strain DBF4, stronger effect = lower value 0.995 | S. cerevisiae deletion strains, locus YDR054C, strain cdc34, stronger effect = lower value 0.986 | S. cerevisiae deletion strains, locus YDR226W, strain ADK1, stronger effect = lower value 0.99 | S. cerevisiae deletion strains, locus YDR477W, strain SNF1, stronger effect = lower value 0.969 | S. cerevisiae deletion strains, locus YER123W, strain YCK3, stronger effect = lower value 0.881 | S. cerevisiae deletion strains, locus YER133W, strain GLC7, stronger effect = lower value 0.941 | S. cerevisiae deletion strains, locus YFL009W, strain cdc4, stronger effect = lower value 0.988 | S. cerevisiae deletion strains, locus YFL029C, strain CAK1, stronger effect = lower value 0.988 | S. cerevisiae deletion strains, locus YFR003C, strain YPI1, stronger effect = lower value 0.99 | S. cerevisiae deletion strains, locus YFR019W, strain FAB1, stronger effect = lower value 0.945 | S. cerevisiae deletion strains, locus YFR028C, strain CDC14, stronger effect = lower value 0.993 | S. cerevisiae deletion strains, locus YGR040W, strain KSS1, stronger effect = lower value 0.94 | S. cerevisiae deletion strains, locus YGR052W, strain FMP48, stronger effect = lower value 1.02 | S. cerevisiae deletion strains, locus YGR092W, strain DBF2, stronger effect = lower value 0.94 | [16] 1.07 | S. cerevisiae deletion strains, locus YHR079C, strain IRE1, stronger effect = lower value 1.04 | S. cerevisiae deletion strains, locus YHR082C, strain KSP1, stronger effect = lower value 1.06 | S. cerevisiae deletion strains, locus YHR205W, strain SCH9, stronger effect = lower value 0.974 | S. cerevisiae deletion strains, locus YIL147C, strain SLN1, stronger effect = lower value 0.98 | S. cerevisiae deletion strains, locus YJL095W, strain BCK1, stronger effect = lower value 1.08 | S. cerevisiae deletion strains, locus YJL128C, strain PBS2, stronger effect = lower value 0.942 | S. cerevisiae deletion strains, locus YJL157C, strain FAR1, stronger effect = lower value 0.928 | S. cerevisiae deletion strains, locus YJR016C, strain ILV3, stronger effect = lower value 1 | S. cerevisiae deletion strains, locus YJR066W, strain TOR1 (second series), stronger effect = lower value 0.937 | S. cerevisiae deletion strains, locus YJR066W, strain TOR1, stronger effect = lower value 1.08 | S. cerevisiae deletion strains, locus YKL048C, strain ELM1, stronger effect = lower value 0.975 | S. cerevisiae deletion strains, locus YKL067W, strain YNK1, stronger effect = lower value 0.946 | S. cerevisiae deletion strains, locus YKL101W, strain HSL1, stronger effect = lower value 0.951 | S. cerevisiae deletion strains, locus YKL193C, strain SDS22, stronger effect = lower value 0.994 | S. cerevisiae deletion strains, locus YKL203C, strain TOR2, stronger effect = lower value 1.03 | S. cerevisiae deletion strains, locus YLR113W, strain HOG1, stronger effect = lower value 1 | S. cerevisiae deletion strains, locus YLR133W, strain CKI1, stronger effect = lower value 0.978 | S. cerevisiae deletion strains, locus YLR403W, strain SFP1, stronger effect = lower value 0.967 | S. cerevisiae deletion strains, locus YML070W, strain DAK1, stronger effect = lower value 0.914 | S. cerevisiae deletion strains, locus YMR001C, strain CDC5, stronger effect = lower value 0.993 | S. cerevisiae deletion strains, locus YMR205C, strain PFK2 (second series), stronger effect = lower value 0.95 | S. cerevisiae deletion strains, locus YMR277W, strain FCP1, stronger effect = lower value 0.999 | S. cerevisiae deletion strains, locus YNL006W, strain LST8, stronger effect = lower value 0.994 | S. cerevisiae deletion strains, locus YNL020C, strain ARK1, stronger effect = lower value 0.961 | S. cerevisiae deletion strains, locus YNL161W, strain CBK1, stronger effect = lower value 0.995 | S. cerevisiae deletion strains, locus YNL183C, strain NPR1, stronger effect = lower value 1.06 | S. cerevisiae deletion strains, locus YNL207W, strain RIO2, stronger effect = lower value 0.987 | S. cerevisiae deletion strains, locus YNL222W, strain SSU72, stronger effect = lower value 0.974 | S. cerevisiae deletion strains, locus YNL307C, strain MCK1 (second series), stronger effect = lower value 0.963 | S. cerevisiae deletion strains, locus YOL078W, strain AVO1, stronger effect = lower value 0.985 | S. cerevisiae deletion strains, locus YOL136C, strain PFK27, stronger effect = lower value 0.939 | S. cerevisiae deletion strains, locus YOR061W, strain CKA2, stronger effect = lower value 0.944 | S. cerevisiae deletion strains, locus YOR119C, strain RIO1, stronger effect = lower value 1.01 | S. cerevisiae deletion strains, locus YOR231W, strain MKK1, stronger effect = lower value 1.03 | S. cerevisiae deletion strains, locus YOR329C, strain SCD5, stronger effect = lower value 0.999 | S. cerevisiae deletion strains, locus YPL031C, strain PHO85, stronger effect = lower value 0.953 | S. cerevisiae deletion strains, locus YPL153C, strain RAD53, stronger effect = lower value 0.945 | S. cerevisiae deletion strains, locus YPL204W, strain HRR25, stronger effect = lower value 0.962 | S. cerevisiae deletion strains, locus YPL209C, strain IPL1, stronger effect = lower value 0.983 | S. cerevisiae deletion strains, locus YPL256C, strain CLN2, stronger effect = lower value 1.05 | S. cerevisiae deletion strains, locus YPR025C, strain CCL1, stronger effect = lower value 0.994 | S. cerevisiae deletion strains, locus YPR106W, strain ISR1, stronger effect = lower value 0.992 | S. cerevisiae deletion strains, locus YPR111W, strain DBF20, stronger effect = lower value 0.981 | S. cerevisiae deletion strains, strain NNK1, stronger effect = lower value 0.988 | S. cerevisiae deletion strains, strain TSCII, stronger effect = lower value 0.999
